According to PubChem BioAssay (NCATS):
Records with an inconclusive call do not appear. Active and inactive are the calls of the source. The call rests on the fitted dose curve; in most records, active means well fitted curve in the direction sought with a large enough effect; inconclusive means small, poorly fitted or top-dose-only effect, or another doubt; inactive means no such curve, though single readings can be large; an effect the other way counts as inactive or inconclusive.

What was measured:
[1] = OV-KATE Cancer Cell Toxicity qHTS against the NCATS CANVASS Library (AID 1347345)
In short: (§1)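 Toxicity is measured over 72 h of compound exposure at 37 degrees C under 5% CO2. Each well holds 1000 cells, pre-incubated for 4 hours before dosing across an 11-point range. CellTiter-Glo luminescence gives viability.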

[2] = HPAF-II Cancer Cell Toxicity qHTS against the NCATS CANVASS Library (AID 1347346); further: nearly all actives have a fitted effect of over 55% in size
In short: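 1000 HPAF-II cells/well; 4 h pre-incubation; 11-pnt compound titration; 72 h, 37 degrees C/5% CO2; CellTiter-Glo, 15 min RT; luminescence read.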

[3] = UWB1.289 Cancer Cell Toxicity qHTS against the NCATS CANVASS Library (AID 1347347); further: nearly all actives have a fitted effect of over 60% in size
In short: as §1

[4] = OV-SAHO Cancer Cell Toxicity qHTS against the NCATS CANVASS Library (AID 1347348); further: nearly all actives have a fitted effect of over 55% in size
In short: as §1

[5] = Panc-1005 Cancer Cell Toxicity qHTS against the NCATS CANVASS Library (AID 1347349); further: nearly all actives have a fitted effect of over 60% in size
From the text: (§2) Natural products and their derivatives continue to be wellsprings of nascent therapeutic potential. However, many laboratories have limited resources for biological evaluation, leaving their previously isolated or synthesized compounds largely or completely untested. To address this issue, the Canvass library of natural products was assembled (https://tripod.nih.gov/canvass), in collaboration with academic and industry researchers, for quantitative high-throughput screening (qHTS) across a diverse set of cell-based and biochemical assays. The pure (>85% purity by liquid chromatography/mass spectrometry [LC/MS]) Canvass library of 346 natural products were submitted by 45 academic laboratories and companies around the world. […] The library was formatted into 1536-well plates and evaluated in 50 qHTS (in an 11-pnt concentration series) bioassays with broad scope of disease-relevant mechanisms. The resulting data set from 50 different assays was then systematically analyzed to identify overall trends and specific natural products with interesting biological activities. […]
(§3) Cancer Cell Toxicity protocol for cell lines COV-362, OV-KATE, OV-SAHO, UWB1.289, UWB1.289-WTBRCA1, HEK-293, HPAF-II, Panc-1005, SW1088, or U-118MG. […] Luminescence signal was acquired via the ViewLux plate reader (PerkinElmer) using a clear filter, 2 second exposure and 2x binning settings.

[6] = SW1088 Cancer Cell Toxicity qHTS against the NCATS CANVASS Library (AID 1347350); further: nearly all actives have a fitted effect of over 75% in size
From the text: as §2, §3

[7] = U-118MG Cancer Cell Toxicity qHTS against the NCATS CANVASS Library (AID 1347351); settings: U-118MG viability, CellTiter-Glo luminescence, 72 h; at 38.3 µM (top of the series)
In short: as §1

[8] = COV-362 Cancer Cell Toxicity qHTS against the NCATS CANVASS Library (AID 1347352)
In short: (§4)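 1000 cells/well, 4 h pre-incubation 37 °C/5% CO2; 11-pnt titration; 72 h; CellTiter-Glo 15 min RT, luminescence.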

[9] = A2780 Cisplatin Sensitive Ovarian Cancer Cell Toxicity qHTS against the NCATS CANVASS Library (AID 1347353); settings: A2780 ovarian cancer viability, ATPLite luminescence, 72 h; at 46.1 µM (top of the series); further: nearly all actives have a fitted effect of over 60% in size
From the text: Natural products and their derivatives continue to be wellsprings of nascent therapeutic potential. However, many laboratories have limited resources for biological evaluation, leaving their previously isolated or synthesized compounds largely or completely untested. To address this issue, the Canvass library of natural products was assembled (https://tripod.nih.gov/canvass), in collaboration with academic and industry researchers, for quantitative high-throughput screening (qHTS) across a diverse set of cell-based and biochemical assays. The pure (>85% purity by liquid chromatography/mass spectrometry [LC/MS]) Canvass library of 346 natural products were submitted by 45 academic laboratories and companies around the world. We collected pure natural products to circumvent deconvolution and structure elucidation due to time and resource limitations. The library was formatted into 1536-well plates and evaluated in 50 qHTS (in an 11-pnt concentration series) bioassays with broad scope of disease-relevant mechanisms. The resulting data set from 50 different assays was then systematically analyzed to identify overall trends and specific natural products with interesting biological activities. […]
Cancer Cell Toxicity protocol 1. […] Luminescence signal was acquired via the ViewLux plate reader (PerkinElmer) using a clear filter, 2 second exposure and 2x binning settings.

[10] = UWB1.289-WTBRCA1 Cancer Cell Toxicity qHTS against the NCATS CANVASS Library (AID 1347354); settings: UWB1.289-WTBRCA1 viability, CellTiter-Glo luminescence, 72 h; at 38.3 µM (top of the series)
In short: as §4

Measured: outcome

NCC(O)c1ccc(O)cc1 (stereo not given)
inactive: all assays above
